Activity calls are given as the source filed them.
How the values were obtained:
[1] = binders of probe aFSTL3 on microarray, primary screen, stem cell growth factor project, biochemical, small-molecule microarray, fluorescence 635/667 (AID 1064); settings: higher = more signal;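 note: measures binding of the biotinylated anti-FSTL3 antibody to printed compounds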
[2] = binders from COS7 lysate, DM2A8 probe, primary screen, torsin A project, cell lysate, small-molecule microarray, fluorescence 635/667 (AID 1065); settings: higher = more signal, COS7 lysate expressing mutant human TOR1A
[3] = binders of probe aFGF2 on microarray, primary screen, stem cell growth factor project, biochemical, small-molecule microarray, fluorescence 635/667 (AID 1067); settings: higher = more signal;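 note: measures binding of biotinylated aFGF2 protein to printed compounds on slides; z-score merges feature fluorescence and signal-to-noise across triplicate slides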
[4] = binders of probe aFGF10 on microarray, primary screen, stem cell growth factor project, biochemical, small-molecule microarray, fluorescence 635/667 (AID 1071); settings: higher = more signal;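 note: score merges 667 nm spot intensity and signal to noise from triplicate slides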
[5] = molecular target: Neurogenic locus notch homolog protein 2 (Homo sapiens) (UniProt Q04721); experiment: Notch2 binders on small-molecule microarrays, primary screen, biochemical, small-molecule microarray, 635 nm fluorescence, stem cell growth factors (AID 1073); settings: Notch2 binding, higher = more signal
Sequence of Neurogenic locus notch homolog protein 2 (Homo sapiens) (Q04721 whole entry, looked up, canonical isoform): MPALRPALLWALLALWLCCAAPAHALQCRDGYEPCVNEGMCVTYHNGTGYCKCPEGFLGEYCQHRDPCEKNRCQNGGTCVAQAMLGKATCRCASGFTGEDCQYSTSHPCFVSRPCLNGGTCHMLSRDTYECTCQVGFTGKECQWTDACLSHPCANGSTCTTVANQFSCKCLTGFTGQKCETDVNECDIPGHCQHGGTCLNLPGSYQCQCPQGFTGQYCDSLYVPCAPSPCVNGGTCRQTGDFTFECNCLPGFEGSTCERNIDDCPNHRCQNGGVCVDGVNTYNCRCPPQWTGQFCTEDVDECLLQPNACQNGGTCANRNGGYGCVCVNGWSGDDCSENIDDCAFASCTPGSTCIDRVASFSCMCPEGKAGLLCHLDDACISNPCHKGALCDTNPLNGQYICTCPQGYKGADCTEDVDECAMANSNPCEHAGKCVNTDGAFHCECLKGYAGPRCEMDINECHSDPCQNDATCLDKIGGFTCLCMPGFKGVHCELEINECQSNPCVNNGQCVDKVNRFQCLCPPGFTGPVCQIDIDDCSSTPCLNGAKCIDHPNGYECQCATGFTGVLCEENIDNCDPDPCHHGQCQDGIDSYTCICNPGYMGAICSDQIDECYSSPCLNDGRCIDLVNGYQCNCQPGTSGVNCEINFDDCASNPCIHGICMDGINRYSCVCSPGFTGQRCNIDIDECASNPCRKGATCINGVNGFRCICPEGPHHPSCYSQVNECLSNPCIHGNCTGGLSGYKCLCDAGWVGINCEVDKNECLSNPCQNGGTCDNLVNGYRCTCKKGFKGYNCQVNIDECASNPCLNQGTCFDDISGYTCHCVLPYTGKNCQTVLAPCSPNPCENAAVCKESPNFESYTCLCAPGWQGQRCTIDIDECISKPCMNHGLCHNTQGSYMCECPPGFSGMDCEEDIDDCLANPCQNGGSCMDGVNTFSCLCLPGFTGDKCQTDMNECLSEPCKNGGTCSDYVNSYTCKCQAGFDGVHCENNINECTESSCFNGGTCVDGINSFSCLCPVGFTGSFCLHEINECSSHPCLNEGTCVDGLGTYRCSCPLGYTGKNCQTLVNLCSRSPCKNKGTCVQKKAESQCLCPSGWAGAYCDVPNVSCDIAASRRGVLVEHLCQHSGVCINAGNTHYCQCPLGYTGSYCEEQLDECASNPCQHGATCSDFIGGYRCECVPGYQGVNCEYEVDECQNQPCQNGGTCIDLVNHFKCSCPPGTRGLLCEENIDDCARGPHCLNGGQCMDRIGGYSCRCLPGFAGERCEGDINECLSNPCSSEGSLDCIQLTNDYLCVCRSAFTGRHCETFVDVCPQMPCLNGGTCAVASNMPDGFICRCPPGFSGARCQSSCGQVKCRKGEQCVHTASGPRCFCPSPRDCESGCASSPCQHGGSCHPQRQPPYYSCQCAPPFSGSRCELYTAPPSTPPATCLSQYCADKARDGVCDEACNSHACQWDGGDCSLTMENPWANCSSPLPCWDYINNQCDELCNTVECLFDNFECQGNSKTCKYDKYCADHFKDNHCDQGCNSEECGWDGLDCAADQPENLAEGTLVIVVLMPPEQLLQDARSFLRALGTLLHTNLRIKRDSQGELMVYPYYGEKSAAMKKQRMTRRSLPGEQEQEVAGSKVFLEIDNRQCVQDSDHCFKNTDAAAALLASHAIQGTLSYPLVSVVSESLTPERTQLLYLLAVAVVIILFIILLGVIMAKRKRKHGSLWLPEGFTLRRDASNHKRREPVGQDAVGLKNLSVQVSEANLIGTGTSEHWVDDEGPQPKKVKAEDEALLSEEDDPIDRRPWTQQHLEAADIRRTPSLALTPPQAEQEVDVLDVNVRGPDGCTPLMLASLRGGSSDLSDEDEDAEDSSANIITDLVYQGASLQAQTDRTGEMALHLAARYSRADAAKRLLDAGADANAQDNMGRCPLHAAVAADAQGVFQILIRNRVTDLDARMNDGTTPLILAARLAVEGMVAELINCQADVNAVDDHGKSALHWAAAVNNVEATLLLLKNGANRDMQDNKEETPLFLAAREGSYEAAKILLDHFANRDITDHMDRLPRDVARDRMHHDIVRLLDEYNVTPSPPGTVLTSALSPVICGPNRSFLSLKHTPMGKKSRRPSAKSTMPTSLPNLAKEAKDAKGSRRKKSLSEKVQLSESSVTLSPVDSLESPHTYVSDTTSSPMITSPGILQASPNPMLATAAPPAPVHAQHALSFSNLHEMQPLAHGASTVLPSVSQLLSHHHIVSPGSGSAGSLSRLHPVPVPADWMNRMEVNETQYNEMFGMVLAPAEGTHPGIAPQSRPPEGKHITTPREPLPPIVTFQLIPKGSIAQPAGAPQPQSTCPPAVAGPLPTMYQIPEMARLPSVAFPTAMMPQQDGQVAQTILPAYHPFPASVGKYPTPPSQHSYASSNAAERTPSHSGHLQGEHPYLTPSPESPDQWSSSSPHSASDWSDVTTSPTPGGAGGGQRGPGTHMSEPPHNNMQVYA

[6] = molecular target: Pro-neuregulin-1, membrane-bound isoform (Homo sapiens) (UniProt Q02297); experiment: NRG1 binders on small-molecule microarrays, primary screen, psychiatric disease protein project, biochemical, small-molecule microarray, fluorescence 635/667 (AID 1075); settings: NRG1 binding, 635 nm fluorescence, higher = more signal;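 note: score combines 667 nm spot fluorescence with signal to noise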
Sequence of Pro-neuregulin-1, membrane-bound isoform (Homo sapiens) (Q02297 whole entry, looked up, the tested form may be a part, canonical isoform): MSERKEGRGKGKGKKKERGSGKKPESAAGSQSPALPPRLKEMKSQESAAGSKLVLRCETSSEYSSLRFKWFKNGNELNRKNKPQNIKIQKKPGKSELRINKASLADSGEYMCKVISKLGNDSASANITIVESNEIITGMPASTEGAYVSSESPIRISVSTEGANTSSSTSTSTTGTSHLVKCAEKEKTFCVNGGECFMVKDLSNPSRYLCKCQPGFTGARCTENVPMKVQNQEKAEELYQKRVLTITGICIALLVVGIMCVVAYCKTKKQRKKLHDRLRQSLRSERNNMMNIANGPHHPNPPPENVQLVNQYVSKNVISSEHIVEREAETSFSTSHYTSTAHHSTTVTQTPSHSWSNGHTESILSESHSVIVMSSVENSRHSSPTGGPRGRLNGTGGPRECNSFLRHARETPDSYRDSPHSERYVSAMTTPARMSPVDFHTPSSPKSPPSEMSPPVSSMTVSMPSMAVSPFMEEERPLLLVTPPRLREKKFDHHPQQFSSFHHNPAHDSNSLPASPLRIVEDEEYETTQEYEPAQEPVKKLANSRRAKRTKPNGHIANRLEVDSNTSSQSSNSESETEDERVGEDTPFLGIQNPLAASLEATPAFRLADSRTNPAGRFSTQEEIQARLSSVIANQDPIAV

[7] = system: Neuregulin-1 EGF-like domain; experiment: binders of neuregulin-1 EGF-like domain, primary screen, biochemical, small-molecule microarray, 635 nm fluorescence (AID 1081); settings: small-molecule microarray binding, higher = more signal;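 note: binding of the protein to compounds printed on small-molecule microarray slides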
[8] = FRG1 promoter luciferase signal modulators, primary screen, FRG1 inhibition for FSHD, cell-based, C2C12 myotubes, firefly/Renilla luciferase, luminescence (AID 1084); settings: higher = more signal, called active from +8 up or from −8 down
[9] = binders of probe aFST on microarray, primary screen, stem cell growth factor project, biochemical, small-molecule microarray, fluorescence 635/667 (AID 1086); settings: higher = more signal;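 note: score merges 667 nm fluorescence with signal-to-noise of each printed compound spot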
[10] = binders of probe aHhip on microarray, primary screen, stem cell growth factor project, biochemical, small-molecule microarray, fluorescence 635/667 (AID 1087); settings: higher = more signal;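 note: score merges spot fluorescence at 667nm with spot signal to noise ratio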

Row | Structure (SMILES) | composite z-score [1] | composite z-score [2] | composite z-score [3] | composite z-score [4] | composite z-score [5] | composite z-score [6] | composite z-score [7] | z-score [8] | composite z-score [9] | composite z-score [10]
1 | CN(C)CCCNC(=O)[C@@H]1c2ccccc2C(=O)N(Cc2ccccc2Cl)[C@H]1c1ccc(CO)cc1 | -0.126 | 0.542 | -0.19 | 0.069 | -0.243 | 0.261 | -0.0724 | -1.96 (inactive) | -0.177 | -0.19
2 | COCCOC(=O)N1C(=O)[C@@]2(c3cc(C#CC4=CCCCC4)ccc31)[C@H](c1ccccc1OCCO)N1[C@H](c3ccccc3)[C@H](c3ccccc3)OC(=O)[C@H]1[C@@H]2C(=O)N1CCCCCCC1 | 0.493 | 0.107 | 0.0829 | 0.61 | 1.1 | 0.382 | 1.29 | -0.639 (inactive) | 0.497 | -0.972
3 | CN(C)C(=O)C1N=C(c2ccc(OCCCO)cc2)N(c2ccccc2)O1 (stereo not given) | -0.135 | 0.18 | 0.0097 | 0.929 | 1.19 | 0.869 | 1.39 | 4.85 (inactive) | 0.514 | 0.107
4 | CC(C)(C)N1CC=CC23O[C@@H]4C=CCCOC(=O)C4[C@H]2C(=O)N(CCO)[C@@H]3C1=O (stereo not given in full) | -0.0666 | -0.46 | -0.132 | -0.133 | -0.717 | 0.767 | 1.48 | 0.22 (inactive) | -0.474 | -0.236
5 | [N-]=[N+]=Nc1ccccc1[C@H]1OC(c2ccc(OCCCO)cc2)=N[C@@]1(CCS(=O)(=O)c1ccccc1)C(=O)NCCN1CCOCC1 | 0.052 | 0.0825 | 0.115 | 0.839 | 1.28 | 1.35 | 1.12 | 5.72 (inactive) | 1.58 | -0.166
6 | COC(=O)[C@@]1(Cc2ccc(OC)cc2)[C@H]2c3cc(C(=O)N(C)C)n(CCO)c3C[C@H]2CN1C(=O)c1ccccc1 | 0.494 | 2.56 | 0.152 | -0.359 | 0.993 | 2.13 | -0.139 | 1.63 (inactive) | 0.871 | 0.0365
7 | O=C(CS)NCCCCCCNC(=O)[C@H]1C[C@H]2C(=O)N[C@@H](Cc3ccccc3)C(=O)N2[C@H]1c1ccc(O)cc1 | -0.361 | 0.375 | -0.132 | 0.836 | 0.51 | 1.34 | 1.36 | 0.234 (inactive) | -0.571 | -0.928
8 | CCCNC(=O)[C@@]1(c2ccc([N+](=O)[O-])cc2)CC(=O)N(C2CCCCC2)[C@@H]1c1ccc(CO)cc1 | -0.0597 | 0.256 | -0.0133 | 0.588 | 1.03 | 0.675 | 1.27 | -1.31 (inactive) | 0.565 | 0.113
9 | COCC1=C2[C@@H](CCc3ccccc3)OB(O)C[C@@H]2[C@@H]2C(=O)C=CC(=O)[C@@H]2C1 | -0.265 | 0.42 | -0.051 | 0.328 | 0.386 | 0.404 | 0.952 | -0.632 (inactive) | 0.182 | -0.0708
10 | COC1OC[C@]2(C)[C@H]3C4=C(CN2C(=O)OC(C)(C)C)[C@H](C)C(CO)C(CO)C4CC[C@@H]13 (stereo not given in full) | 1.99 | 0.473 | 0.236 | 0.557 | 1.79 | 1.82 | 1.25 | 2.38 (inactive) | 1.85 | 1
11 | COc1ccc(CN(C2=CC[C@@]3(C(N)=O)C(=O)C(Cl)=C(Cl)C(=O)[C@@]3(C#N)C2)S(=O)(=O)c2ccc(Br)cc2)cc1 | -0.181 | -0.0483 | -0.0657 | 0.497 | 0.765 | 0.914 | 1.11 | -0.991 (inactive) | 0.343 | 0.0176
12 | O=C1N(Cc2ccccc2)c2ccccc2[C@@H]2OC(c3ccc(OCCCO)cc3)=N[C@]12Cc1ccccc1 | 0.677 | -0.603 | 0.06 | 0.569 | 0.848 | -0.329 | 1.19 | -2.82 (inactive) | 0.191 | 0.113
13 | [N-]=[N+]=NCc1ccccc1[C@H]1OC(c2ccc(OCCCO)cc2)=N[C@@]1(CCS(=O)(=O)c1ccccc1)C(=O)NCC(O)CO (stereo not given in full) | 0.115 | -0.191 | 0.252 | 0.564 | 1.47 | 1.25 | 1.36 | 0.515 (inactive) | 1.46 | 0.126
14 | C[N+](C)(C)CCCC[C@@H]1NC(=O)[C@H]2C[C@@H](C(=O)NCCCCCCN)[C@@H](c3ccc(O)cc3)N2C1=O | 0.239 | 0.713 | 0.0797 | 0.575 | 1.27 | 1.99 | 1.09 | -0.194 (inactive) | 0.901 | 0.373
15 | Cc1ccccc1C(O)C1C=CC2C(=O)N(C)C(=O)C2N1N(c1ccccc1)c1ccccc1 (stereo not given) | 1.01 | -0.038 | 0.149 | 0.113 | 0.483 | -0.53 | -0.878 | -0.0079 (inactive) | 0.606 | 0.0077
16 | [N-]=[N+]=Nc1ccccc1C[C@]1(C(N)=O)N=C(c2ccc(OCCCO)cc2)O[C@H]1c1ccccc1N=[N+]=[N-] | 0.12 | 0.902 | 0.0598 | 1.05 | 1.23 | 1.42 | 1.21 | -1.08 (inactive) | 0.359 | -0.0237
17 | C=C(/C(=C/C[C@H](OC(C)=O)c1cccc(OCCO)c1)c1cnc2ccccc2c1)C(C)C | -0.104 | 0.21 | -0.108 | 0.459 | 1.56 | 0.35 | 0.914 | -0.127 (inactive) | -0.241 | -0.0618
18 | O=C(NCCCCCNC(=O)/C(Cc1ccccc1)=N/O)OCc1ccccc1 | -0.51 | 0.148 | -0.25 | 0.293 | 0.421 | -0.181 | -0.422 | -0.213 (inactive) | 0.152 | -0.409
19 | C[C@H]1NC(=O)[C@@]23C(=O)N[C@@H](Cc4ccccc4)C2[C@H](C)[C@@]2(C)O[C@H]2C3/C=C/C/C=C\CNC(=O)[C@H](Cc2ccccc2)NC1=O (stereo not given in full) | -0.536 | 0.0198 | -0.206 | 0.533 | -0.158 | 1.4 | 1.11 | 1.8 (inactive) | -0.107 | -0.137
20 | CC(C)N1C(=O)c2ccccc2[C@@H](C(=O)NC2CC2)[C@@H]1c1ccc(CO)cc1 | -0.236 | -0.184 | -0.0615 | 0.0389 | -0.425 | 0.933 | 1.3 | 0.216 (inactive) | -0.593 | -0.189
21 | CC(C)N1CC=CC23O[C@@H]4C=CCOC(=O)[C@@H]4[C@H]2C(=O)N(CCCO)[C@@H]3C1=O (stereo not given in full) | 0.645 | 1.64 | -0.188 | 0.425 | -0.671 | 1.57 | 1.58 | -0.385 (inactive) | -0.436 | -0.16
22 | COC(=O)[C@@]1(Cc2ccccc2)[C@H]2c3cc(C(=O)N(C)C)n(CCc4ccc(O)c(OC)c4)c3C[C@H]2CN1C(=O)c1ccccc1 | 0.514 | 0.283 | 0.356 | 0.557 | 0.749 | 0.258 | 0.781 | 0.96 (inactive) | 1.34 | 2.09
23 | O=C1OCC=C[C@H]2OC34C=CCN(c5ccc(Cl)cc5)C(=O)[C@H]3N(CCO)C(=O)[C@@H]4[C@@H]12 (stereo not given in full) | 0.601 | -0.515 | -0.147 | -0.0609 | -1.09 | -0.0774 | 1.04 | 0.782 (inactive) | -0.915 | -0.137
24 | CO[C@H]1O[C@H](CO)[C@@H](OC(=O)Nc2ccc3c(c2)OCO3)[C@H](OC(=O)c2cc3ccccc3[nH]2)[C@H]1OC(=O)c1cc2ccccc2[nH]1 | -0.0446 | -0.152 | -0.0047 | 0.236 | -0.904 | 0.386 | 0.514 | 1.13 (inactive) | -0.598 | 0.0623
25 | COCCOC(=O)N1C(=O)[C@@]2(c3cc(C#CCCO)ccc31)[C@H](C(=O)Nc1nc3ccccc3s1)[C@H]1C(=O)O[C@H](c3ccccc3)[C@H](c3ccccc3)N1[C@@H]2c1ccccc1OCCO | -0.224 | 0.53 | 0.0293 | 0.802 | 1.29 | 0.95 | 1.32 | 1.23 (inactive) | 0.745 | 0.153
26 | O[C@@H](Cc1ccccc1)[C@@H](/C=C/C1CC1)N(CC#Cc1ccccc1)Cc1cccc(Cl)c1 | 1.39 | -0.393 | -0.129 | -1.06 | -1.32 | -0.34 | -0.162 | -0.976 (inactive) | -0.959 | -0.227
27 | C=CCC(OC(C)=O)[C@@H]1[C@@H](N(Cc2ccc(-c3ccccc3)cc2)C(=O)Cc2ccc(F)cc2)c2cc(OCCCO)ccc2N1C(=O)Cc1ccc(OC)cc1 (stereo not given in full) | -0.134 | 0.132 | -0.172 | 0.295 | -0.437 | 0.0936 | -0.438 | -0.528 (inactive) | 0.121 | -0.175
28 | CCC(CC)C(O)C1C=CC2C(=O)N(c3ccccc3)C(=O)C2N1Nc1ccc(C(C)C)cc1 (stereo not given) | 0.251 | -0.207 | 0.0495 | 0.687 | 1.64 | 1.23 | 1.28 | -0.963 (inactive) | 1.21 | -0.195
29 | CN1C(=O)C2C=CC(C(O)c3ccc(F)cc3)N(Nc3ccccc3)C2C1=O (stereo not given) | -0.12 | -0.286 | -0.0222 | 0.208 | 1.24 | 1.35 | 1.34 | -0.604 (inactive) | 0.862 | -0.215
30 | C=C(C)C1CCC(C(O)C2C=CC3C(=O)N(C)C(=O)C3N2N2CCCCC2)CC1 (stereo not given) | 0.207 | -0.222 | 0.118 | 0.82 | 1.62 | 1.45 | 1.24 | 1.17 (inactive) | 1.23 | 0.134

From PubChem BioAssay
